7 sequences from PMC11006913 can be followed below.

Common to all, as to assay: PBM; 200 nM protein, PBS
Common to all, as to conditions: dsDNA, one strand shown

The target in assay [1] is SHOX (Homo sapiens, UniProt O15266 103-189).
The target of assay [2] is T1, SIX6 (Homo sapiens, UniProt O95475 114-200, L167I).
T1 sequence: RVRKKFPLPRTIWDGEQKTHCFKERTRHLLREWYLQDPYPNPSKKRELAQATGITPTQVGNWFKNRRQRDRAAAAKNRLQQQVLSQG

Assay [3] deals with T2, SIX6 (Homo sapiens, UniProt O95475 114-200, L143V).
T2 sequence: T1 sequence with L30V, I54L

The target of assay [4] is T3, SIX6 (Homo sapiens, UniProt O95475 114-200, H141N).
T3 sequence: T1 sequence with H28N, I54L

Assay [5] deals with T4, SIX6 (Homo sapiens, UniProt O95475 114-200, T165P).
T4 sequence: T1 sequence with T52P, I54L

Assay [6] has as its target T5, SIX6 (Homo sapiens, UniProt O95475 114-200, L167M).
T5 sequence: T1 sequence with I54M

The target of assay [7] is T6, SIX6 (Homo sapiens, UniProt O95475 114-200, L143M).
T6 sequence: T1 sequence with L30M, I54L

The target in assay [8] is T7, SIX6 (Homo sapiens, UniProt O95475 114-200, L143I).
T7 sequence: T1 sequence with L30I, I54L

For assay [9], the target named is T8, SIX6 (Homo sapiens, UniProt O95475 114-200, T165G).
T8 sequence: T1 sequence with T52G, I54L

Assay [10] deals with HOXA2 (Homo sapiens, UniProt O43364 129-215, R185T).
The target of assay [11] is T9, SIX6 (Homo sapiens, UniProt O95475 114-200, T139Q).
T9 sequence: T1 sequence with T26Q, I54L

Assay [12] addresses MSX2 (Homo sapiens, UniProt P35548 130-214, R199I).
The target in assay [13] is T10, SIX6 (Homo sapiens, UniProt O95475 114-200, T165A).
T10 sequence: T1 sequence with T52A, I54L

Assay [14] has as its target SHOX (Homo sapiens, UniProt O15266 103-189, R173C).
Assay [15] has as its target HOXA2 (Homo sapiens, UniProt O43364 129-215, R185K).
Assay [16] concerns the target MSX2 (Homo sapiens, UniProt P35548 130-214).
Assay [17] addresses T11, SIX6 (Homo sapiens, UniProt O95475 114-200, L167V).
T11 sequence: T1 sequence with I54V

In assay [18] the target is T12, SIX6 (Homo sapiens, UniProt O95475 114-200).
T12 sequence: T1 sequence with I54L

In assay [19] the target is T13, SIX6 (Homo sapiens, UniProt O95475 114-200, T165I).
T13 sequence: T1 sequence with T52I, I54L

In assay [20] the target is MSX2 (Homo sapiens, UniProt P35548 130-214, F161Y).
Assay [21] addresses HOXA2 (Homo sapiens, UniProt O43364 129-215, Y150S).
Assay [22] addresses HOXA2 (Homo sapiens, UniProt O43364 129-215).
Assay [23] has as its target T14, VENTX (Homo sapiens, UniProt O95231 78-163, R121Q).
T14 sequence: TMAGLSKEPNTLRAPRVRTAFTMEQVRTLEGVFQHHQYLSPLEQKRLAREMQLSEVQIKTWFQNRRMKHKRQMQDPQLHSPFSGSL

Assay [24] concerns the target T15, VENTX (Homo sapiens, UniProt O95231 78-163).
T15 sequence: T14 sequence with Q44R

The target of assay [25] is HOXA7 (Homo sapiens, UniProt P31268 116-202).
Assay [26] deals with ALX4 (Homo sapiens, UniProt Q9H161 200-286).
In assay [27] the target is T16, VENTX (Homo sapiens, UniProt O95231 78-163, Y115F).
T16 sequence: T14 sequence with Y38F, Q44R

For assay [28], the target named is ALX4 (Homo sapiens, UniProt Q9H161 200-286, Q225E).
For assay [29], the target named is VAX1 (Homo sapiens, UniProt Q5SQQ9 86-172).
Assay [30] concerns the target VAX1 (Homo sapiens, UniProt Q5SQQ9 86-172, T142I).
In assay [31] the target is HOXA7 (Homo sapiens, UniProt P31268 116-202, W177C).
For assay [32], the target named is VAX1 (Homo sapiens, UniProt Q5SQQ9 86-172, K157R).
The target in assay [33] is T17, PAX4 (Homo sapiens, UniProt O43316 9-242, R200K).
T17 sequence: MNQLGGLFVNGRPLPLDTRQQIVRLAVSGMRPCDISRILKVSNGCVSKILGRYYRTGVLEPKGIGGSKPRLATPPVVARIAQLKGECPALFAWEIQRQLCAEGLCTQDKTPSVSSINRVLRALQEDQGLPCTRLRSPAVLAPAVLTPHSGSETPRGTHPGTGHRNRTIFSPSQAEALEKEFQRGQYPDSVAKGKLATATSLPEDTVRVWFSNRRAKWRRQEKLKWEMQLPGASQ

The target of assay [34] is T18, PAX4 (Homo sapiens, UniProt O43316 9-242).
T18 sequence: T17 sequence with K192R

Assay [35] concerns the target T19, PAX4 (Homo sapiens, UniProt O43316 9-242, R200Q).
T19 sequence: T17 sequence with K192Q

In assay [36] the target is T20, PAX4 (Homo sapiens, UniProt O43316 9-242, F177V).
T20 sequence: T17 sequence with F169V, K192R

Assay [37] addresses T21, PAX4 (Homo sapiens, UniProt O43316 9-242, F177Y).
T21 sequence: T17 sequence with F169Y, K192R

Assay [38] concerns the target T22, PAX4 (Homo sapiens, UniProt O43316 9-242, R227W).
T22 sequence: T17 sequence with K192R, R219W

Assay [39] has as its target HOXA4 (Homo sapiens, UniProt Q00056 201-287, W262R).
The target in assay [40] is HOXA4 (Homo sapiens, UniProt Q00056 201-287, R217L).
In assay [41] the target is HOXA4 (Homo sapiens, UniProt Q00056 201-287).
The target of assay [42] is HOXA4 (Homo sapiens, UniProt Q00056 201-287, W262F).
Assay [43] addresses CRX (Homo sapiens, UniProt O43186 26-111).
Assay [44] deals with CRX (Homo sapiens, UniProt O43186 26-111, E42D).
Assay [45] concerns the target HOXD13 (Homo sapiens, UniProt P35453 263-343, T313R).
The target of assay [46] is HOXD13 (Homo sapiens, UniProt P35453 263-343).
Assay [47] addresses HOXD13 (Homo sapiens, UniProt P35453 263-343, T313A).
For assay [48], the target named is CRX (Homo sapiens, UniProt O43186 26-111, R41L).

Where a chain is given by its changes, count along the chain named.

Sequence of SHOX (Homo sapiens, UniProt O15266 103-189) (O15266 103-189): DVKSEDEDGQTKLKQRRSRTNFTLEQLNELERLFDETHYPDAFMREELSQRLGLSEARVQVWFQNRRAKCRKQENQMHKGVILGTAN
Sequence of SHOX (Homo sapiens, UniProt O15266 103-189, R173C) (O15266 103-189 R173C): as the sequence (O15266 103-189) above, with R71C counted along it
Sequence of HOXD13 (Homo sapiens, UniProt P35453 263-343, T313R) (P35453 263-343 T313R): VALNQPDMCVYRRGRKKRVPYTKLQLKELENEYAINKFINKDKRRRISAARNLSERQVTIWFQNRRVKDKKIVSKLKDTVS
Sequence of ALX4 (Homo sapiens, UniProt Q9H161 200-286, Q225E) (Q9H161 200-286 Q225E): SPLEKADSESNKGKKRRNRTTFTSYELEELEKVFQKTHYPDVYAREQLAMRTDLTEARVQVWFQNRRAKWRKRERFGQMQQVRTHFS
Sequence of HOXA7 (Homo sapiens, UniProt P31268 116-202, W177C) (P31268 116-202 W177C): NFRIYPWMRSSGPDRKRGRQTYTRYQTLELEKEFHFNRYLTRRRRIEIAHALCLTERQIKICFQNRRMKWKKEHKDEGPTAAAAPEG
Sequence of MSX2 (Homo sapiens, UniProt P35548 130-214) (P35548 130-214): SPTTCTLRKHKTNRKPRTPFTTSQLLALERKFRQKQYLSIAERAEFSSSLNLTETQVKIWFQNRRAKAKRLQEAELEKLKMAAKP
Sequence of CRX (Homo sapiens, UniProt O43186 26-111, E42D) (O43186 26-111 E42D): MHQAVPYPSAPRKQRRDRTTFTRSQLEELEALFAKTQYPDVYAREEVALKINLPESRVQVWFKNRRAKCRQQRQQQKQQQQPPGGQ
Sequence of HOXD13 (Homo sapiens, UniProt P35453 263-343, T313A) (P35453 263-343 T313A): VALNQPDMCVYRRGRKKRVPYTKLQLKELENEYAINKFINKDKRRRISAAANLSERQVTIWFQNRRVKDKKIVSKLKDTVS
Sequence of HOXA4 (Homo sapiens, UniProt Q00056 201-287, W262R) (Q00056 201-287 W262R): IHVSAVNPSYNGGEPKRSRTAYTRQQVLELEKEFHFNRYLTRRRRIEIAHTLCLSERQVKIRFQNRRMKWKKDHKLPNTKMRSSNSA
Sequence of HOXA2 (Homo sapiens, UniProt O43364 129-215, R185K) (O43364 129-215 R185K): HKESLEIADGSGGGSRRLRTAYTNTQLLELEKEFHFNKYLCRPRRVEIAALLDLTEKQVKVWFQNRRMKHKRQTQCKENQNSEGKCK
Sequence of HOXA4 (Homo sapiens, UniProt Q00056 201-287, R217L) (Q00056 201-287 R217L): as the sequence (Q00056 201-287 W262R) above, with R17L, R62W counted along it
Sequence of MSX2 (Homo sapiens, UniProt P35548 130-214, R199I) (P35548 130-214 R199I): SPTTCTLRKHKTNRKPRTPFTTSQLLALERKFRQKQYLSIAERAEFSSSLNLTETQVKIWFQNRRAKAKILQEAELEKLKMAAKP
Sequence of HOXA2 (Homo sapiens, UniProt O43364 129-215, Y150S) (O43364 129-215 Y150S): as the sequence (O43364 129-215 R185K) above, with Y22S, K57R counted along it
Sequence of HOXA2 (Homo sapiens, UniProt O43364 129-215) (O43364 129-215): as the sequence (O43364 129-215 R185K) above, with K57R counted along it
Sequence of VAX1 (Homo sapiens, UniProt Q5SQQ9 86-172, T142I) (Q5SQQ9 86-172 T142I): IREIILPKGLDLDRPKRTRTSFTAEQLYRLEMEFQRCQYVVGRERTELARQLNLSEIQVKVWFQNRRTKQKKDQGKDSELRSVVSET
Sequence of HOXA7 (Homo sapiens, UniProt P31268 116-202) (P31268 116-202): as the sequence (P31268 116-202 W177C) above, with C62W counted along it
Sequence of HOXA4 (Homo sapiens, UniProt Q00056 201-287, W262F) (Q00056 201-287 W262F): as the sequence (Q00056 201-287 W262R) above, with R62F counted along it
Sequence of VAX1 (Homo sapiens, UniProt Q5SQQ9 86-172, K157R) (Q5SQQ9 86-172 K157R): as the sequence (Q5SQQ9 86-172 T142I) above, with I57T, K72R counted along it
Sequence of CRX (Homo sapiens, UniProt O43186 26-111, R41L) (O43186 26-111 R41L): as the sequence (O43186 26-111 E42D) above, with R16L, D17E counted along it
Sequence of VAX1 (Homo sapiens, UniProt Q5SQQ9 86-172) (Q5SQQ9 86-172): as the sequence (Q5SQQ9 86-172 T142I) above, with I57T counted along it
Sequence of MSX2 (Homo sapiens, UniProt P35548 130-214, F161Y) (P35548 130-214 F161Y): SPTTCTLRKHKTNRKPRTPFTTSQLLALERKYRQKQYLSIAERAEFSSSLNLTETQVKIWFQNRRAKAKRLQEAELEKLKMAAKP
Sequence of CRX (Homo sapiens, UniProt O43186 26-111) (O43186 26-111): as the sequence (O43186 26-111 E42D) above, with D17E counted along it
Sequence of HOXA4 (Homo sapiens, UniProt Q00056 201-287) (Q00056 201-287): as the sequence (Q00056 201-287 W262R) above, with R62W counted along it
Sequence of ALX4 (Homo sapiens, UniProt Q9H161 200-286) (Q9H161 200-286): as the sequence (Q9H161 200-286 Q225E) above, with E26Q counted along it
Sequence of HOXD13 (Homo sapiens, UniProt P35453 263-343) (P35453 263-343): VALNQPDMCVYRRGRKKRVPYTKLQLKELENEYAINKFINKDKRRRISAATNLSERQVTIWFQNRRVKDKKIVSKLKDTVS
Sequence of HOXA2 (Homo sapiens, UniProt O43364 129-215, R185T) (O43364 129-215 R185T): as the sequence (O43364 129-215 R185K) above, with K57T counted along it

On to GGAGCGGA, for which the binding signal in assay [1] was 7.25 upbm affinity estimate (log intensity, higher = more binding, comparable within an allelic series); in assay [2], 9.19 upbm affinity estimate (log intensity, higher = more binding, comparable within an allelic series); in assay [3], 8.94 upbm affinity estimate (log intensity, higher = more binding, comparable within an allelic series); in assay [4], 9.15 upbm affinity estimate (log intensity, higher = more binding, comparable within an allelic series); in [5], 8.85 upbm affinity estimate (log intensity, higher = more binding, comparable within an allelic series); in [6] it was 9.13 upbm affinity estimate (log intensity, higher = more binding, comparable within an allelic series). The binding signal in assay [7] was 9.14 upbm affinity estimate (log intensity, higher = more binding, comparable within an allelic series); in assay [8], 9.05 upbm affinity estimate (log intensity, higher = more binding, comparable within an allelic series); in [9], 9.13 upbm affinity estimate (log intensity, higher = more binding, comparable within an allelic series); in assay [10], 7.31 upbm affinity estimate (log intensity, higher = more binding, comparable within an allelic series); in assay [11], 9.15 upbm affinity estimate (log intensity, higher = more binding, comparable within an allelic series); in assay [12] it was 9.51 upbm affinity estimate (log intensity, higher = more binding, comparable within an allelic series). The binding signal is 9.08 upbm affinity estimate (log intensity, higher = more binding, comparable within an allelic series) in assay [13]; 7.2 upbm affinity estimate (log intensity, higher = more binding, comparable within an allelic series) in [14]; 10.3 upbm affinity estimate (log intensity, higher = more binding, comparable within an allelic series) in assay [15]; 9.6 upbm affinity estimate (log intensity, higher = more binding, comparable within an allelic series) in assay [16]; 9.14 upbm affinity estimate (log intensity, higher = more binding, comparable within an allelic series) in assay [17]; 9.16 upbm affinity estimate (log intensity, higher = more binding, comparable within an allelic series) in assay [18]. In addition, the binding signal was 9.13 upbm affinity estimate (log intensity, higher = more binding, comparable within an allelic series) in [19]; 9.62 upbm affinity estimate (log intensity, higher = more binding, comparable within an allelic series) in [20]; 10.5 upbm affinity estimate (log intensity, higher = more binding, comparable within an allelic series) in assay [21]; 7.46 upbm affinity estimate (log intensity, higher = more binding, comparable within an allelic series) in [22].

As to CCGGTCTC, the binding signal was 7.18 upbm affinity estimate (log intensity, higher = more binding, comparable within an allelic series) in assay [1]; 8.15 upbm affinity estimate (log intensity, higher = more binding, comparable within an allelic series) in assay [23]; 8.23 upbm affinity estimate (log intensity, higher = more binding, comparable within an allelic series) in assay [24]; 8.45 upbm affinity estimate (log intensity, higher = more binding, comparable within an allelic series) in [25]; 8.33 upbm affinity estimate (log intensity, higher = more binding, comparable within an allelic series) in [26]; 8.1 upbm affinity estimate (log intensity, higher = more binding, comparable within an allelic series) in assay [27]. In addition, the binding signal in assay [28] is 8.34 upbm affinity estimate (log intensity, higher = more binding, comparable within an allelic series); in assay [14], 7.23 upbm affinity estimate (log intensity, higher = more binding, comparable within an allelic series); in [29], 7.31 upbm affinity estimate (log intensity, higher = more binding, comparable within an allelic series); in assay [30], 7.3 upbm affinity estimate (log intensity, higher = more binding, comparable within an allelic series); in assay [31] it was 8.44 upbm affinity estimate (log intensity, higher = more binding, comparable within an allelic series); in [32] it was 7.04 upbm affinity estimate (log intensity, higher = more binding, comparable within an allelic series).

For the sequence AATCGTGT, the binding signal in assay [1] was 8.39 upbm affinity estimate (log intensity, higher = more binding, comparable within an allelic series).

For the sequence GGGCAGAC, the binding signal in [1] was 7.12 upbm affinity estimate (log intensity, higher = more binding, comparable within an allelic series); in assay [23], 7.99 upbm affinity estimate (log intensity, higher = more binding, comparable within an allelic series); in assay [24], 8.2 upbm affinity estimate (log intensity, higher = more binding, comparable within an allelic series); in [33], 9.48 upbm affinity estimate (log intensity, higher = more binding, comparable within an allelic series); in [27] it was 8.13 upbm affinity estimate (log intensity, higher = more binding, comparable within an allelic series); in assay [34], 9.45 upbm affinity estimate (log intensity, higher = more binding, comparable within an allelic series). Besides, the binding signal is 9.48 upbm affinity estimate (log intensity, higher = more binding, comparable within an allelic series) in [35]; 7.25 upbm affinity estimate (log intensity, higher = more binding, comparable within an allelic series) in [14]; 9.22 upbm affinity estimate (log intensity, higher = more binding, comparable within an allelic series) in assay [36]; 9.21 upbm affinity estimate (log intensity, higher = more binding, comparable within an allelic series) in assay [37]; 9.33 upbm affinity estimate (log intensity, higher = more binding, comparable within an allelic series) in assay [38].

For the sequence CCCCGGGA, the binding signal in [1] is 7.25 upbm affinity estimate (log intensity, higher = more binding, comparable within an allelic series); in assay [39], 9.71 upbm affinity estimate (log intensity, higher = more binding, comparable within an allelic series); in assay [40] it was 9.86 upbm affinity estimate (log intensity, higher = more binding, comparable within an allelic series); in assay [14], 7.27 upbm affinity estimate (log intensity, higher = more binding, comparable within an allelic series); in assay [41], 9.8 upbm affinity estimate (log intensity, higher = more binding, comparable within an allelic series); in assay [42], 9.99 upbm affinity estimate (log intensity, higher = more binding, comparable within an allelic series).

Regarding ATTGCTAC, in assay [1], the binding signal was 8.23 upbm affinity estimate (log intensity, higher = more binding, comparable within an allelic series).

With GGCGGGCA, the binding signal in assay [1] is 7.13 upbm affinity estimate (log intensity, higher = more binding, comparable within an allelic series); in assay [43], 8.31 upbm affinity estimate (log intensity, higher = more binding, comparable within an allelic series); in [44] it was 8.21 upbm affinity estimate (log intensity, higher = more binding, comparable within an allelic series); in assay [45], 9.46 upbm affinity estimate (log intensity, higher = more binding, comparable within an allelic series); in [14] it was 7.15 upbm affinity estimate (log intensity, higher = more binding, comparable within an allelic series); in [46] it was 9.45 upbm affinity estimate (log intensity, higher = more binding, comparable within an allelic series). Further, the binding signal was 9.59 upbm affinity estimate (log intensity, higher = more binding, comparable within an allelic series) in assay [47] and 8.39 upbm affinity estimate (log intensity, higher = more binding, comparable within an allelic series) in [48].
